In PubChem BioAssay AID504329 (Southern Research Specialized Biocontainment Screening …, 2011) one finds inhibition data, which are given here for 61 compounds.

Structures are written as SMILES. Screen size: about 340,000 compounds; about 1,000 (0.29%) were called active. Rule as the data show it: inconclusive = inhibition above about 27% without an active follow-up result; inactive = below that. These entries were drawn from the full list. Measured potencies and affinities stand elsewhere.

The experiment in a line: NS1A inhibition, H1N1 influenza, cell based functional assay (AID 504329). Conditions: percent inhibition, at 12.5 µM, hits give high values.
As usually defined, the inhibition is the drop in the measured response relative to a control, in per cent. Take `COc1cc(C2NC(=O)NC(c3ccccc3)=C2C(C)=O)cc(Cl)c1OCC(=O)O` (stereo unspecified): the inhibition was -2.44% (inactive). Next, `CC[C@@]1(C(=O)OC)N[C@H](CN(C)S(=O)(=O)c2ccc(OC)cc2)[C@@H]2C(=O)N(C)C(=O)[C@@H]21`: -26.2% (inactive); `Cc1ccc(S(=O)(=O)NCC(=O)OCC(=O)NCc2ccco2)cc1`: -3.09% (inactive); `O=C(Nc1cccc(Cl)c1)c1cnccn1`: -1.59% (inactive).

Consider `O=C(CCC(=O)Nc1ccc(F)cc1)N/N=C/c1ccc(O)cc1O`, for which the inhibition is 9.41% (inactive). As for `Fc1ccc(NC(=S)N/N=C/c2ccc(F)c(F)c2)cc1`, the inhibition is 0.18% (inactive). Regarding `O=C(CCC(=O)Nc1ccc(F)cc1)N/N=C/c1ccccc1O`, the inhibition is -5.76% (inactive). Turning to `Fc1ccc(NC(=S)NN=Cc2ccccc2Cl)cc1`, the inhibition was -9.24% (inactive).

As for `C/C(=N\NC(=S)Nc1ccccc1C)c1ccc(O)cc1`, the inhibition was 10.4% (inactive). Take `Cc1cccc(NC(=S)N/N=C/c2cccc(O)c2)c1C`: the inhibition is -3.84% (inactive). Regarding `Cc1ccc(S(=O)(=O)NCc2ccccc2)cc1C(=O)N1CCN(S(=O)(=O)c2ccccc2)CC1`, the inhibition was -12.2% (inactive). Regarding `COC(=O)C1SCCN1S(=O)(=O)c1ccc(Cl)cc1` (stereo unspecified), the inhibition is -20.7% (inactive). Then `CN(C)c1nc(OCC(=O)NC(C)(C)C)nc(N(C)C)n1`, with -0.43% (inactive); and `O=C(c1ccc(Br)c(S(=O)(=O)N2CCOCC2)c1)N1CCN(C/C=C/c2ccccc2)CC1`, with -13% (inactive); and `CC1(c2ccc3c(c2)OCCO3)NC(=O)N(CC(=O)Nc2ccccc2SCC#N)C1=O` (stereo unspecified), with -12.2% (inactive).

Take `O=S(=O)(c1cc(O)ccc1O)c1cccc2c(S(=O)(=O)c3cc(O)ccc3O)cccc12`: the inhibition is 12.4% (inactive). As to `Oc1ccc(N=Nc2ccc(Br)cc2)c(O)c1`, the inhibition was -16.2% (inactive). Turning to `O=S(=O)(O)c1cc(O)ccc1O`, the inhibition was 1.1% (inactive). Next, `Oc1ccc(N=Nc2ccc3c(c2)OCCO3)c(O)c1`: 12.8% (inactive); `CC(OC(=O)c1ncc(Cl)c(Cl)c1Cl)C(=O)NC1CCCCC1C` (stereo unspecified): -15.4% (inactive); `CN1C=C/C(=C\c2cc[n+](C)c3ccccc23)c2ccccc21`: 1.31% (inactive). Then `COc1ccc(/C=C/c2ccc3ccccc3[n+]2C)cc1OC`, with -10.2% (inactive).

In the case of `CC(C)CCC(C)NC(=O)Cc1ccc(S(=O)(=O)N2CCOCC2)s1` (stereo unspecified), the inhibition is -3.75% (inactive). As to `O=C(Nc1nc(-c2ccccc2)cs1)c1ccco1`, the inhibition is 1.53% (inactive). `O=C(Nc1nc(-c2ccncc2)cs1)c1ccco1`: the inhibition is 21.8% (inactive). Regarding `O=C(Nc1nc(-c2ccccn2)cs1)c1ccc(Cl)s1`, the inhibition was 12.2% (inactive). Turning to `CC(=O)Nc1ccc(C(=O)Nc2nc(-c3cccnc3)cs2)cc1`, the inhibition was 4.3% (inactive). Next, `C/C(=N\NC(=O)C1COc2ccccc2O1)c1cccs1` (stereo unspecified): -4.26% (inactive). As for `O=C(Nc1nc(-c2ccccn2)cs1)c1ccc2c(c1)OCCO2`, the inhibition was 4.21% (inactive). Then `C/C(=N\NC(=O)C1COc2ccccc2O1)c1ccc(C)o1` (stereo unspecified), with 7.81% (inactive). Next, `O=C(Nc1nc(-c2ccccn2)cs1)c1cccc(-n2cnnn2)c1`: -28.6% (inactive); `O=C(Nc1nc2c(F)cccc2s1)C1CC1`: -11.6% (inactive).

As for `O=C(CN1CCCCC1)Nc1ccc(F)c(Cl)c1`, the inhibition was 6.14% (inactive). For the compound `CC(=O)N1N=C(c2ccc(C)cc2)CC1c1ccc2c(c1)OCO2` (stereo unspecified), the inhibition is -19.2% (inactive). Regarding `Cc1n[nH]c(C)c1CCN(C)Cc1cn(C)nc1-c1ccccc1F`, the inhibition is -2.31% (inactive). On to `CCOC(=O)C(CC)n1cnc2c(nnn2-c2ccccc2)c1=O` (stereo unspecified), for which the inhibition was 4.43% (inactive).

`CC(C)C[C@@H](CNCC(=O)[C@H](Cc1ccccc1)NC(=O)c1[nH]cnc1C(=O)N[C@@H](C)CN)NC(=O)c1nc[nH]c1C(=O)N[C@@H](C)C(=O)O`: the inhibition was -9.76% (inactive). As to `O=C(NCc1cccs1)Nc1cc(Cl)ccc1Cl`, the inhibition is -3.84% (inactive). In the case of `Cc1csc(NC(=O)C2COc3ccccc3O2)n1` (stereo unspecified), the inhibition is 3.59% (inactive). As to `C[C@H](NC(=O)c1ccco1)C(=O)Nc1nc(-c2ccccn2)cs1`, the inhibition is 21.6% (inactive).

Regarding `CC(NC(=O)c1ccco1)C(=O)Nc1nccs1` (stereo unspecified), the inhibition is -3.4% (inactive). In the case of `COc1ccc(-c2csc(NC(=O)C3CC(=O)N(c4ccc5c(c4)OCCO5)C3)n2)cc1` (stereo unspecified), the inhibition is -0.66% (inactive). In the case of `O=C(Nc1nc(-c2ccccc2)cs1)C1COc2ccccc2O1` (stereo unspecified), the inhibition is 3.59% (inactive). With `Cc1csc(NC(=O)C2CC(=O)N(c3ccc4c(c3)OCCO4)C2)n1` (stereo unspecified), the inhibition was -10.8% (inactive).

`Cc1csc(NC(=O)c2nc3nccc(C)n3n2)n1`: the inhibition was 11.3% (inactive). Next, `Cc1ccnc2nc(C(=O)Nc3nc4ccccc4s3)nn12`: -12.1% (inactive); `Cc1ccc(NCC(=O)N/N=C/c2ccncc2)cc1`: -3.31% (inactive); `COc1ccc(Cc2noc(CN(C)CC(O)c3ccccc3)n2)cc1OC` (stereo unspecified): -6.23% (inactive).

For `CC(C)Cc1nnc(NC(=O)c2ccncc2)s1`, the inhibition was 7% (inactive).

For `C[C@H](CO)N1C[C@H](C)[C@@H](CN(C)S(=O)(=O)c2cccs2)Oc2ccc(NC(=O)Cc3ccccc3)cc2C1=O`, the inhibition was -1.59% (inactive). Next, `O=C(CN1C(=O)NC2(CCOc3ccccc32)C1=O)Nc1cccc(Cl)c1` (stereo unspecified): 3.28% (inactive); `CC(=O)CC(=O)Nc1ccn(-c2ccccc2)n1`: 10.6% (inactive); `O=C(CNC(=O)c1ccco1)NCC(=O)OCC(=O)c1ccc(Cl)c([N+](=O)[O-])c1`: 6.1% (inactive). With `O=C1OC(c2ccc(F)cc2)=N/C1=C\C=C/c1ccccc1`, the inhibition was -22.8% (inactive). On to `CC(C)(C)NC(=S)NC(=O)C12CCC3CC(CC(C3)C1)C2`, for which the inhibition was 0.27% (inactive). With `CCOc1ncccc1C(=O)Nc1ccccc1N1CCOCC1`, the inhibition is -4.05% (inactive).

Take `CC(Oc1ccccc1)C(=O)Nc1nc(-c2ccccn2)cs1` (stereo unspecified): the inhibition is 16.9% (inactive).

In the case of `Cc1ccc(C(=O)Nc2nc(-c3ccccn3)cs2)s1`, the inhibition was 18.4% (inactive). `Cc1csc(NC(=O)c2cccn2C)n1`: the inhibition was -0.43% (inactive).

Turning to `Cc1cccc(C(=O)NC(C(=O)Nc2nc(-c3ccccn3)cs2)C(C)C)c1` (stereo unspecified), the inhibition was 15.6% (inactive). For `COc1ccc(NC(=O)CSCc2cc(=O)n3nc(C4CC4)sc3n2)cc1`, the inhibition is 2.59% (inactive).
